Assay results from the supplement of paper PMC6555819.

Tests used:
Experiment in all cases: PBM binding z-score (relative to random genomic background probes); higher = stronger binding; sequences stand for … in GC…GCGATTGACAGCGTAGAATGAAGG
[1] = system: FXR:RXRa (NR concentration 270 nM, RXRa partner concentration 90 nM)
Procedure, shortened: (§1)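 Binding z-scores were set against random background probes. The data came from custom Agilent 4×180K protein-binding microarrays carrying double-stranded probes with 34-nt variable regions, incubated 1 h with ligand-free nuclear receptor dimers. Partner-specific antibodies detected binding, and scanned fluorescence was regression-normalized.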

[2] = system: LXRa:RXRa (NR concentration 270 nM, RXRa partner concentration 90 nM)
Procedure, shortened: as §1

[3] = system: LXRa homodimer (NR concentration 270 nM)
Procedure, shortened: as §1

[4] = system: LXRb:RXRa (NR concentration 270 nM, RXRa partner concentration 90 nM)
Procedure, shortened: as §1

[5] = system: LXRb homodimer (NR concentration 270 nM)
Procedure, shortened: as §1

[6] = system: PPARa:RXRa (NR concentration 270 nM, RXRa partner concentration 90 nM)
Procedure, shortened: as §1

[7] = system: PPARg:RXRa (NR concentration 180 nM, RXRa partner concentration 90 nM)
Procedure, shortened: as §1

[8] = system: PPARg:RXRa 270nM:90nM, anti-RXR (NR concentration 270 nM, RXRa partner concentration 90 nM)
Procedure, shortened: as §1

[9] = system: PPARg:RXRa 30nM:10nM, anti-RXR (NR concentration 30 nM, RXRa partner concentration 10 nM)
Procedure, shortened: as §1

[10] = system: PPARg:RXRa 90nM:30nM, anti-RXR (NR concentration 90 nM, RXRa partner concentration 30 nM)
Procedure, shortened: as §1

[11] = system: PPARg:RXRa DBDmut IVT, anti-RXR (DBD mutation: RXRa K156A/R161A, NR concentration 270 nM, RXRa partner concentration 90 nM)
Procedure, shortened: as §1

[12] = system: PPARg:RXRa IVT, anti-PPARg (NR concentration 270 nM, RXRa partner concentration 90 nM)
Procedure, shortened: as §1

[13] = system: PPARg DBDmut:RXRa IVT, anti-PPARg (DBD mutation: PPARg1 K132A/R137A, NR concentration 270 nM, RXRa partner concentration 90 nM)
Procedure, shortened: as §1

[14] = system: PPARg DBDmut IVT, anti-PPARg (DBD mutation: PPARg1 K132A/R137A, NR concentration 270 nM)
Procedure, shortened: as §1

[15] = system: PPARg homodimer (NR concentration 180 nM)
Procedure, shortened: as §1

[16] = system: PXR:RXRa (NR concentration 270 nM, RXRa partner concentration 90 nM)
Procedure, shortened: as §1

[17] = system: PXR homodimer (NR concentration 270 nM)
Procedure, shortened: as §1

[18] = system: RARa:RXR (NR concentration 270 nM, RXRa partner concentration 90 nM)
Procedure, shortened: as §1

[19] = system: RARa homodimer (NR concentration 270 nM)
Procedure, shortened: as §1

[20] = system: RARb:RXRa (NR concentration 270 nM, RXRa partner concentration 90 nM)
Procedure, shortened: as §1

Row | Sequence | PBM binding z-score [1] | PBM binding z-score [2] | PBM binding z-score [3] | PBM binding z-score [4] | PBM binding z-score [5] | PBM binding z-score [6] | PBM binding z-score [7] | PBM binding z-score [8] | PBM binding z-score [9] | PBM binding z-score [10] | PBM binding z-score [11] | PBM binding z-score [12] | PBM binding z-score [13] | PBM binding z-score [14] | PBM binding z-score [15] | PBM binding z-score [16] | PBM binding z-score [17] | PBM binding z-score [18] | PBM binding z-score [19] | PBM binding z-score [20]
1 | GGAACGAGGGCATTCGAGTTGAAAGCATGGCGAT | 1.15 | 2.67 | -0.268 | 0.406 | -1.04 | 1.85 | 0.762 | 0.887 | -0.332 | 0.259 | 2.58 | 2.01 | -0.14 | -0.111 | 0.301 | 3.96 | 1.15 | 1.18 | -0.521 | 1.71
2 | TGTCAAAGTTCAAAGTTAACGTAAGTATCCACAC | 6.94 | 6.38 | 5.46 | 4.6 | 2.99 | 5.59 | 8.27 | 7.38 | 5.04 | 7.29 | 0.374 | 4.24 | 1.16 | 1.99 | 2.65 | 5.04 | 4.24 | 4.46 | 1.12 | 5.12
3 | CGAATTAGGTCAGAACAGGACAGTGAAGGATGAT | 1.56 | 1.31 | 0.144 | 0.781 | 0.086 | 3.41 | 4.98 | 4.59 | 2.05 | 3.65 | 7.02 | 7.15 | 2.8 | 1.42 | 1.73 | 1.09 | 0.149 | 1.31 | 1.19 | 3.29
4 | TTACCAAGGTGTAAGGTCGTTGATGCACGCCTTG | 0.533 | 0.628 | -0.156 | 0.478 | -0.764 | 2.06 | 2.4 | 4.03 | 1.99 | 3.46 | -0.345 | 1.3 | 0.0676 | -0.033 | 0.125 | 1.1 | 0.267 | 1.38 | -0.417 | 1.09
5 | TCATATAGGTAAGACAGGTGAAAGTCGGCATCTA | 1.17 | 1.21 | 0.129 | 0.604 | 0.0128 | 1.49 | 0.925 | 2.42 | 4.15 | 3.3 | 3.27 | 2.39 | 0.585 | 1.03 | 0.477 | 0.625 | 0.645 | 0.925 | 1.31 | 0.61
6 | AATGCAGGGTCATCGTAGGCCAGAGTACGCACAG | 7.22 | 6.03 | 1.22 | 4.54 | -0.0477 | 5.97 | 6.45 | 5.75 | 2.6 | 4.62 | 2.83 | 4.24 | 1.78 | 1.66 | 2.03 | 4.81 | 0.279 | 4.75 | 0.252 | 4.37
7 | CCTACTGGGCCATTCAGATGTCATTGATCATATG | -0.368 | -0.638 | -0.391 | -0.292 | -0.418 | 0.25 | 0.6 | 0.494 | 0.00113 | 0.0703 | 4.47 | 3.44 | -0.00111 | 0.0316 | 0.0941 | -0.564 | -0.799 | -0.682 | -0.198 | 0.127
8 | ACTTTCGGGTCAACGAGGTTATAGCACGCGTATA | 6.38 | 5.02 | 0.999 | 4.56 | 1.45 | 5.52 | 4.94 | 5.18 | 2.34 | 4.34 | 3.31 | 4.16 | 1.8 | 1.14 | 2.32 | 5.37 | 6.97 | 4.91 | 1.53 | 4.29
9 | CGTCAAAGTTCAACTATGGTAACGTAAAGCACGC | 6.59 | 6.03 | 3.91 | 4.34 | 2.3 | 4.97 | 4.9 | 5.62 | 2.24 | 4.52 | 0.569 | 1.9 | 1.06 | 1.31 | 3.74 | 4.94 | 4.27 | 4.14 | 2.09 | 5.33
10 | TTACCAAGGTGAAAGGTCGATGATGCACGCCTTG | 3.03 | 2.42 | -0.187 | 2.14 | -0.613 | 4.95 | 8.4 | 7.54 | 6.44 | 7.87 | 2.4 | 4.78 | 0.899 | 1.64 | 2.36 | 3.08 | -0.143 | 4.99 | 0.188 | 2.98
11 | AGAATGAGGTTATACGTAGATCGGGGAAGAAAGT | 2.27 | 2 | 0.119 | 1.96 | 0.366 | 3.29 | 1.84 | 2.15 | 0.629 | 1.49 | 4.33 | 2.22 | 0.772 | -0.0447 | 1 | 1.43 | 0.718 | 1.92 | 0.264 | 1.58
12 | TAGCCTAGGTCGTTGGGCCAGTATAGTACGCATC | 0.234 | -0.0129 | -0.222 | 0.178 | -0.371 | 0.544 | 0.271 | 0.0972 | -0.401 | -0.153 | -0.226 | 0.592 | -0.845 | -0.754 | -0.186 | -0.0683 | -0.446 | 0.0528 | -0.627 | 1.02
13 | GGAACGAGGGCATTAGAGTTGATAGCATGGCGAT | 0.899 | 2.35 | -0.104 | 0.257 | -0.699 | 1.22 | 0.982 | 0.676 | 0.105 | 0.129 | 3.06 | 2.02 | -0.0353 | -0.143 | 0.508 | 3.02 | 0.854 | 0.328 | -0.0747 | 1.79
14 | ATCGAAAGGTCGTGTGGTGAGTATACAGAAAGGC | 4.91 | 4.22 | 0.724 | 3.43 | 1.53 | 4.84 | 3.01 | 3.37 | 1.38 | 2.57 | 0.568 | 1.69 | 2.41 | 1.23 | 2.3 | 3.25 | 0.999 | 3.74 | 1.51 | 3.6
